This is a sample that favours compounds with a hit; in the whole collection about 6.9% have one here.
Giardia killer: Giardia lamblia killing; Giardia lamblia trophozoite viability; activity change, % at 7.66 µM, hits read low; actives 0.15% (n = 340,000); in the data active means activity change below about -80%; inconclusive means between about -30% and that limit;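 further: parasites exposed to compound for two days anaerobically before the ATP read; on the % scale 0 is the no-effect control and ±100 the full control effect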
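Luminescence from cellular ATP indicates surviving trophozoites (100 cells/well) following 48 hrs anaerobic compound treatment at 37 deg C; signal develops 15-30 min at room temperature.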
ASM inhibitor: blocks human secretory acid sphingomyelinase; P17405; placental ASM, HMU-PC fluorogenic substrate, 60 min; Potency, µM (highest dose often 57.5 µM), inactives show top-dose activity change, negative = inhibition, most hits filed as inhibitors; actives 0.006% (n = 340,000); further: potency means the concentration at half of the fitted maximal effect
Target sequence (P17405 47-631 limits assumed): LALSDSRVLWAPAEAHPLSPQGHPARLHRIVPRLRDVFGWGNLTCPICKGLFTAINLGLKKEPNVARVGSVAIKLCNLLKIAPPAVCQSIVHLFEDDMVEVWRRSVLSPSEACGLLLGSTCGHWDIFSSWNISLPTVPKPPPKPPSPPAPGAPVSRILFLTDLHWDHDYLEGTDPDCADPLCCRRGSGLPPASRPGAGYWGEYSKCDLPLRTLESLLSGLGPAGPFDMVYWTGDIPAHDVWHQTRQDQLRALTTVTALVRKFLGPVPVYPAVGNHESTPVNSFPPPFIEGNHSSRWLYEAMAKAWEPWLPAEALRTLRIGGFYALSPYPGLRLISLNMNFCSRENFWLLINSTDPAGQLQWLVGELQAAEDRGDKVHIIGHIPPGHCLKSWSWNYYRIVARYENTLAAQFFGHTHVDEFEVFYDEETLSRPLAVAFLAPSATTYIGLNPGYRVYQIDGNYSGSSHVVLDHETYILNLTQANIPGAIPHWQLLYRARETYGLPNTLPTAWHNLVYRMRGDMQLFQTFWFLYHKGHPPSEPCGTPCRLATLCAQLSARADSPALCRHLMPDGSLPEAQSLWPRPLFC
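Fluorogenic HMU-PC substrate (9 uM final) is turned over by placental ASM in 60 min at 37 C after a 10 min compound preincubation. Reaction ended by alkaline stop (pH 10), with fluorescence read at 386/447 nm.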
SW480 rerep: inducers of DNA re-replication in SW480 colon cancer cells; SW480 DNA re-replication, Hoechst DNA content imaging, 48 h; Potency, µM (doses to about 46.1 µM), for inactives: top-dose re-replication activation, usual class: activators; actives 1.8% (n = 340,000); further: potency means the concentration at half of the fitted maximal effect; % of control where 0% means no effect; nearly all actives have a fitted effect of over 55% in size
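Quantitative HTS format with DMSO vehicle controls; 48 hr drug incubation at 37 C, then 40 min Hoechst staining and scanning imager measurement at 405 nm excitation.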
MCF10A rereplic: induces DNA re-replication in MCF 10a normal breast cells. Potency, µM (top dose mostly 46.1 µM), inactives show top-dose activity, positive = re-replication, most hits filed as activators. actives 2.9% (n = 350,000). AID 624296. MCF 10A DNA re-replication, Hoechst nuclear intensity, 48 h; further: potency means the concentration at half of the fitted maximal effect; % of control where 0% means no effect; nearly all actives have a fitted effect of over 50% in size
KB-V1 cytotox: kills drug-selected multidrug resistant KB-V1 cells | KB-V1 MDR cells viability, CellTiter-Glo, 72 h | AID 1347076 | actives 3.4% (n = 400,000) | Potency, µM (titrated, usually from 46.1 µM), actives largely listed as cytotoxic; further: potency means the concentration at half of the fitted maximal effect; on the % scale 0 is the no-effect control and ±100 the full control effect; nearly all actives have a fitted effect of over 60% in size
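KB-V1, DMEM (no phenol red) + 10% FBS; cpd pin-transferred, titration series; 72 h, 37 degrees C; CellTiter-Glo, luminescence. Data normalized, curve-fit.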
KB-3-1 tox: kills parental KB-3-1 adenocarcinoma cells; KB-3-1 viability, CellTiter-Glo ATP luminescence, 72 h; Potency, µM (series often up to 46.1 µM), most hits filed as cytotoxic; actives 1.4% (n = 400,000); AID 1347075; further: potency means the concentration at half of the fitted maximal effect; on the % scale 0 is the no-effect control and ±100 the full control effect; nearly all actives have a fitted effect of over 60% in size
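Cytotoxicity in the drug-sensitive parental line KB-3-1 was scored as loss of CellTiter-Glo luminescence following 72 h incubation with compound. Values come from curve fitting of normalized concentration-response data.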
Starred values were filed as active, the others as inactive; i = inactive; u = inconclusive; x = no result given; ! = not confirmed by another sample; [ ] = dose if it differs, or a comment. Unless noted, the call rests on the fitted dose curve; in most records, active means well fitted curve in the direction sought with a large enough effect; inconclusive means small, poorly fitted or top-dose-only effect, or another doubt; inactive means no such curve, though single readings can be large; an effect the other way counts as inactive or inconclusive.

SMILES | Giardia killer | ASM inhibitor | SW480 rerep | MCF10A rereplic | KB-V1 cytotox | KB-3-1 tox
COc1cc(SC)ccc1C(=O)Nc1ccncc1 | -12 | -4% | -87% | 0% | u | i
CCCCOc1cccc(-c2cc(C(=O)NNC(=S)NCC)c3ccccc3n2)c1 | -2 | -14% | 5% | -3% | 21µM* | i
COc1ccccc1CN(Cc1cc2cc(C)ccc2[nH]c1=O)Cc1nnnn1Cc1ccco1 | -1 | -7% | 5% | 22% | 18µM* | u
CC(=O)O[C@H]1C(=O)[C@@]2(C)[C@H]([C@H](OC(=O)c3ccccc3)[C@]3(O)C[C@H](OC(=O)[C@H](O)[C@@H](NC(=O)c4ccccc4)c4ccccc4)C(C)=C1C3(C)C)[C@]1(OC(C)=O)CO[C@@H]1C[C@@H]2O | 6 | -7% | 2.6µM* | u | 13µM*! | 0.046µM*!
COc1ccc(NC(=O)c2ccc(CN3CCN(c4ccccc4)CC3)cc2)cc1OC | 17 | -1% | 4% | -2% | 16µM* | u
Cc1cc(C(=O)COC(=O)C2=COCCO2)c(C)n1-c1ccccc1 | u | 0% | 0% | 0% | 13µM* | i
CC1CC(C)CN(CCCNC(=O)c2ccc3c(c2)N(Cc2ccccc2)C(=O)c2ccccc2S3=O)C1 (configuration not stated) | -14 | -7% | u | 12µM* | i | i
CC1CCCC=CC2CC(OC(=O)CN(C)C)CC2C(O)C=CC(=O)O1 (configuration not stated) | 4 | 6% | u | u | u | 0.0082µM*
CN(Cc1cccnc1)C(=O)CCCc1c[nH]c2ccccc12 | -19 | 1% | -3% | 18% | u | i
CCOC(=O)C1CCCN(C(=S)NC(=O)c2cc(Br)ccc2Cl)C1 (configuration not stated) | -18 | 1% | 16µM* | 7% | i | i
C=CCc1cccc(CNc2c(C)cc(C)cc2C)c1O | 0 | -7% | 2% | 6% | i | i
N/C(=N/OC(=O)c1cccc([N+](=O)[O-])c1)c1cccc([N+](=O)[O-])c1 | -3 | -4% | 0% | u | i | u
CC(C)Cc1ccc([C@@H](C)C(=O)NS(C)(=O)=O)cc1 | x | x | -2% | -1% | x | x
O=C(CCN1CCN(c2ccccc2F)CC1)c1ccc(Br)cc1 | 15 | 1% | u | u | i | i
COc1cc(S(=O)(=O)Nc2ccccc2C)ccc1Cl | 9 | 8% | -5% | 1% | i | i
COc1ccc2c(c1)c(C(C)=O)c(C)n2CCc1ccc(OC)c(OC)c1 | u | 0% | -17% | 5% | u | i
Cc1cccc(NC(=O)c2cccc(S(=O)(=O)N(C)c3ccccc3)c2)n1 | 13 | -7% | 4% | 24% | 7.3µM* | i
N#C/C(=C\c1ccc(Cl)s1)C(=O)N1CCN(c2ccccc2)CC1 | -9 | -2% | -4% | u | i | i
CC(C)c1nc2n(n1)C1(CCCCC1)[C@@H]1CCCC[C@@H]1N2 | x | x | x | x | i | i
Cc1ccc(N(CC(O)Cn2c3ccccc3c3ccccc32)S(C)(=O)=O)cc1 (configuration not stated) | -9 | -16% | -5% | 16% | i | u
N#C/C(=N\Nc1cccc(C(F)(F)F)c1)C(=O)c1ccsc1 | 6 | -23% | -15% | u | 3.3µM* | 16µM*
Cc1ccccc1Cn1nc(C)c(NC(=O)c2noc3c2CCCC3)c1C | 8 | -3% | -1% | 3% | 5.2µM* | u
COc1ccc(CNC(=O)Cc2csc3nc(-c4ccc(F)cc4)cn23)cc1 | x | x | x | x | i | i
CNC(=O)COc1ccc(NC(=O)CCn2nc(-c3ccc(C)cc3)c3ccccc3c2=O)cc1 | x | x | x | x | u | i
N#C/C(=C\Nc1ccccc1O)c1nc2ccccc2o1 | -22 | -17% | -1% | u | 21µM* | i
SMILES | Giardia killer | ASM inhibitor | SW480 rerep | MCF10A rereplic | KB-V1 cytotox | KB-3-1 tox
COc1ccc(OC)c(NS(=O)(=O)c2ccc(SC)cc2)c1 | -10 | -1% | 13µM* | 13µM* | 4.1µM* | 7.3µM*
CCn1ccc2cc(S(=O)(=O)N3CCCN(C(=O)Nc4ccc(C)cc4Cl)CC3)ccc21 | x | x | x | x | i | i
COc1cc(Nc2c3c(nc4ccccc24)CCC3)cc(OC)c1OC | -14 | 0% | 13µM* | 8.2µM* | 3.7µM* | 2.3µM*
O=C1CC(c2ccco2)CC2=C1C(c1ccc(O)cc1)n1nc(C(F)(F)F)nc1N2 (configuration not stated) | -9 | x | x | x | x | x
CN(Cc1ccccc1)C(=O)c1ccccc1NC(=O)c1ccccc1 | -10 | -2% | -3% | 0% | 23µM* | i
CCCn1c(CN(C)Cc2ccccc2)nc2c1c(=O)n(C)c(=O)n2C | 7 | 2% | 2% | 8% | u | i
CC(C)(O)C#Cc1ccc([C@@H]2C[C@H]3CN(c4ccccc4)C(=O)[C@]34CCCN24)s1 | -30 | 3% | 8.2µM* | u | i | u
CC(C)COc1ccc(C(=O)Nc2ccccc2[N+](=O)[O-])cc1 | 10 | 1% | u | 13µM* | i | i
CCOC(=O)c1ccccc1NC(=O)Cn1ccn2nc(-c3ccc(OCC)cc3)cc2c1=O | x | x | x | x | u | i
c1ccc(N2CCCCC2)c(Nc2nc3ccccc3n3cnnc23)c1 | 5 | -1% | -76% | 12µM* | i | u
Cc1ccccc1NS(=O)(=O)c1ccc(N2CCCC2=O)cc1 | -8 | 2% | 3.7µM* | 12µM* | 2.6µM* | 5.2µM*
CC(=O)c1sc2nc(-c3ccc(C)cc3)c3c(c2c1N)CCCC3 | 3 | i | 2.9µM* | 2.3µM* | 18µM* | i
C=CCNC(=S)N/N=C/c1ccc(C)cc1C | 17 | -5% | 0% | u | u | u
COc1ccc(NS(=O)(=O)c2ccc(NC(C)=O)cc2)c(OC)c1 | -12 | 4% | u | u | i | i
CCOC(=O)c1c(C(=O)OCC)c(C)n(CCc2ccc(OC)c(OC)c2)c1C | -1 | 6% | 9.2µM* | 4% | i | i
Cc1[nH]c2ccccc2c(=O)c1C(=O)/C=C/c1ccccc1 | -20 | -6% | u | 12µM* | 15µM* | u
COc1ccc(-c2csc(NC(=O)c3ccccc3NS(=O)(=O)c3ccc(F)c(F)c3)n2)cc1 | -22 | 17% | u | 13µM* | 4.1µM* | 5.2µM*
Cc1ccc(OCc2cc(C(=O)N(C)Cc3cnn(-c4ccccc4C)c3)no2)cn1 | -5 | x | 1% | 10% | u | 18µM*
O=C(Cc1ccc(NC(=O)C2CCN(C(=O)C3CC3)CC2)cc1)Nc1ccc(C(=O)N2CCOCC2)cc1 | u | -6% | u | -6% | i | i
O=C(NCc1ccccc1F)c1cccc(S(=O)(=O)N2CCCCCC2)c1 | -18 | -2% | -4% | 27% | i | i
COc1cccc(CN2C(=O)c3cccc(N)c3C2=O)c1 | 3 | i | u | 18µM* | i | i
COc1ccccc1N1CCN(C(=O)CN2C(=O)COc3ccc(S(=O)(=O)N4CCOCC4)cc32)CC1 | x | x | x | x | i | i
